Compound activity: PubChem BioAssay, several laboratories
An excerpt weighted towards active compounds, which were near 2.2% of everything screened.
Mot1-301 SUMO: yeast Mot1-301 growth rescue at high temperature, primary screen, SUMOylation pathway inhibitor project, S. cerevisiae, ATP luminescence, 38.5C | S. cerevisiae Mot1-301 growth rescue; percent above DMSO median, 100 means doubled | growth rescue, % at 18.8 µM | 1% of 320,000 active;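 active = every valid replicate shows activation above 250% relative to neutral control wells; inactive = the rest, any valid replicate at or below 250%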;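 also: OY570 slx delta 5 strain wells were the positive control but not used for scaling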
sPLA2-III inh: human group III sPLA2 inhibitors, primary screen, biochemical, QFRET, BODIPY PC-A2 liposome substrate. QFRET BODIPY PC-A2 liposome hydrolysis, fluorescence. inhibition, % at 12.2 µM. 0.56% of 370,000 active;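 active = inhibition above mean plus 3 SD of compounds lying within the high and low control bounds, cut at about 19% in these data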;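 also: 0% = median of test compound wells and 100% = no enzyme DMSO wells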
Target sequence (Q9NZ20 whole entry, looked up): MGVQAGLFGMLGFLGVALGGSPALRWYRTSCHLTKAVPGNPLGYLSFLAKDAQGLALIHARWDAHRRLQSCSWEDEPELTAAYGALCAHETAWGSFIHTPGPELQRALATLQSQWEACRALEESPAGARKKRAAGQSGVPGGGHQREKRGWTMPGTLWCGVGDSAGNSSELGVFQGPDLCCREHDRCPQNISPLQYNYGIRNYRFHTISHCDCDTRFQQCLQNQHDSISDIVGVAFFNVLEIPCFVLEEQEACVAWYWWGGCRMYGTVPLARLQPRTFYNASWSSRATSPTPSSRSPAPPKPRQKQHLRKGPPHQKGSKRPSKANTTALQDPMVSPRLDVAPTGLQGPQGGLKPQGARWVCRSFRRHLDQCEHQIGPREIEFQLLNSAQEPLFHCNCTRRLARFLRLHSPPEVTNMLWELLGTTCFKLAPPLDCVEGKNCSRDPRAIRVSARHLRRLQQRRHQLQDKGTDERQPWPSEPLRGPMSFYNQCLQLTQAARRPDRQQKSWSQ
SKN-1 block: suppressors of acrylamide-induced Pgst-4::GFP reporter in worms, primary screen, SKN-1 inhibitor project, whole organism, uHTS, GFP/RFP fluorescence ratio, strain VP596 | C. elegans VP596 Pgst-4::GFP/RFP ratio, 24 h | inhibition, % at 21.8 µM | 0.49% of 360,000 active | AID 624304, 2012;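 active = interference check ratio from 0.5 to 1.5 plus GFP to RFP signal ratio inhibition reaching or exceeding a fixed threshold, cut at about 30% in these data, passing the limit was not always enough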
Efflux pump inh: inhibitors of Candida efflux pumps in yeast, primary screen, S. cerevisiae, Nile Red, multiplex. 0.44% of 330,000 active. S. cerevisiae Candida pump triplex. inhibition, % at 10 µM;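 active = plate passing quality check with inhibition over a set limit, or well fluorescence over plate mean plus 4 SD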;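 also: Nile Red retained in pooled yeast measured as flow cytometry median fluorescence; 0% = buffer negative control and 100% = Enniatin B positive control; higher means more Nile Red kept so more efflux inhibition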
hGIII sPLA2 conf: human group III sPLA2 inhibitors, confirmation, biochemical, QFRET, triplicate; inhibition, % at 12.2 µM; shares compounds with sPLA2-III inh; recombinant hGIII-sPLA2, BODIPY PC-A2 QFRET fluorescence; 34% of 2,000 active;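 active = mean inhibition across triplicates above the hit cutoff set in the earlier primary screen, cut at about 19% in these data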;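 also: 0% = enzyme with DMSO and 100% = DMSO wells lacking enzyme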
BODIPY interf: 535nm fluorescence optical interference, confirmation, artefact control for HGIII-sPLA2 inhibitor project, biochemical, QFRET. shares compounds with sPLA2-III inh. BODIPY FL product fluorescence interference. inhibition, % at 12.2 µM. 8.5% of 2,000 active. AID 743282, 2014;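 active = average inhibition above the solvent-only control mean plus 3 SD, cut at about 6% in these data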;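 also: 0% = DMSO with substrate plus product and 100% = DMSO with substrate alone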
BODIPY interf DR: 535nm fluorescence optical interference, dose response, artefact control for HGIII-sPLA2 inhibitor project, biochemical, QFRET. IC50, µM. 240 tested, under 10 active. BODIPY FL product fluorescence interference, cell-free. AID 743455, 2014. shares compounds with sPLA2-III inh;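 active = IC50 at or below 10 µM; inactive = IC50 above 10 µM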
* = called active by the depositor; x = no result shown.

SMILES	Mot1-301 SUMO	sPLA2-III inh	SKN-1 block	Efflux pump inh	hGIII sPLA2 conf	BODIPY interf	others
CC1CCCCN1C(=S)NCCc1ccccc1 (configuration not stated)	2	22*	3	0	9	-6
O=C(O)CN1C(=O)NC2(CCCc3ccccc32)C1=O (configuration not stated)	-6	9	20	0	x	x
CCCCN(C)S(=O)(=O)c1ccc(C(=O)N=c2sc3cc(NC(C)=O)ccc3n2C)cc1	-17	15	-9	0	x	x
COc1ccc(C(NC(=O)C(C)C)c2ccc3cccnc3c2O)cc1 (configuration not stated)	-15	23*	-13	0	19*	-14
CCc1cccc(OCC(O)Cn2c(N3CCCCC3)nc3c2c(=O)[nH]c(=O)n3C)c1 (configuration not stated)	-1	0	-3	0	x	x
COc1ccc(NC(=O)NNC(=O)c2ccc3ccccc3c2O)cc1OC	194	28*	4	0	28*	1	BODIPY interf DR=>122
O=C(Nc1ccc(S(=O)(=O)Nc2ncccn2)cc1)c1cccc(S(=O)(=O)N2CCOCC2)c1	134	-3	-4	0	x	x
CC(C)NC(=S)N/N=C/c1ccc2c(c1)OCCO2	0	19*	-1	0	18	-5
COc1ccc(C(=O)CCc2ccccc2)cc1	-17	0	2	0	x	x
COc1cc(C)c2sc3ccccc3c(=O)c2c1NCCN(C)C	x	20*	18	x	17	-22
CNC(=S)N/N=C/c1cc(Br)cc(Br)c1O	100	44*	10	0	51*	5	BODIPY interf DR=>122
CC(C)(C)c1cc(C(=O)O)n(Cc2ccc(Cl)cc2Cl)n1	4	-4	4	0	x	x
COc1ccccc1NC(=O)c1c(Nc2ccccc2C)sc(C(=O)Nc2cccc(Cl)c2)c1N	14	-10	1	0	x	x
COC(=O)c1sc(C(C)(C)C)cc1CSc1ccccc1	-7	21*	-6	0	-21	-8
CC(O)(CC(=O)O)CC(=O)O	237	x	x	0	x	x
NC(=O)C1CC(=O)N(c2ccc(OCc3ccc(Cl)cc3)cc2)C1 (configuration not stated)	-22	20*	7	0	12	-8
CC(C)(C)C(=O)NC(=S)Nc1ccc(C(F)(F)F)cc1	34	21*	-7	0	19	-4
O=C(CCNC(=O)c1ccc(Br)cc1)NCc1cccnc1	3	1	6	0	x	x
CC1OC2(C)OC(=N)C1(C#N)C(C#N)(C#N)C2c1ccccc1 (configuration not stated)	152	-1	37	0	x	x
Cn1c(CO)nc2c3ccccc3ccc21	10	2	-7	0	x	x
CC1=C(C(=O)N(C(C)C)C(C)C)CC(CC(=O)NCCCCc2ccccc2)C(=O)N1CCCN1CCCC1=O (configuration not stated)	x	-4	8	x	x	x
O=[N+]([O-])c1ccc(C2=NN(CCO)C(=Nc3ccc(OC(F)(F)F)cc3)SC2)cc1	13	20*	2	0	-1	-12
CC(=O)Oc1c(C)cc(Cl)cc1C(=O)Nc1ccc([N+](=O)[O-])cc1Cl	4	5	5	0	x	x
Nn1c(SCC(=O)Nc2ccc(OCc3ccccc3)cc2)nnc1-c1cc(-c2ccc(Cl)cc2)n[nH]1	x	8	x	x	x	x
O=C(NNC(=S)Nc1cccc(C(F)(F)F)c1)c1ccccc1Cl	-6	24*	-3	0	24*	4
SMILES	Mot1-301 SUMO	sPLA2-III inh	SKN-1 block	Efflux pump inh	hGIII sPLA2 conf	BODIPY interf	others
Cc1ccccc1Cn1c(=O)n(Cc2ccco2)c(=O)c2ccccc21	5	12	-4	0	x	x
COc1ccccc1Cn1[nH]nnc1=S	13	22*	-3	0	13	-2
CC(OC(=O)c1n[nH]c2ccccc12)C(=O)NC1CCCCC1C (configuration not stated)	-2	-4	-13	0	x	x
CN(C)c1ccc(N=Nc2nccs2)cc1	x	25*	56*	x	45*	18*
Cc1ccc(N(CC(=O)NC(C)C)C(=O)CCC(=O)Nc2ccccn2)c(C)c1	x	3	4	x	x	x
Cc1cccc(Oc2cc(N)cc([N+](=O)[O-])c2)c1	7	20*	13	0	16	-2
CC1=C(C(=O)N(C)C)CC(CC(=O)NC2CCCCC2)C(=O)N1CCCN1CCCC1=O (configuration not stated)	x	21*	-7	x	0	-8
COc1ccc(C(=O)Nc2nc3cc4c(cc3s2)OCCO4)c(OC)c1	136	3	-14	0	x	x
CC(C)C1Nc2c(O)cc(Cl)c([N+](=O)[O-])c2C2C=CCC21 (configuration not stated)	x	19*	7	x	13	10*
Cc1cccc(-n2c(-c3ccoc3C)n[nH]c2=S)c1	8	20*	2	1	36*	-1	BODIPY interf DR=>122
CC(=O)c1ccc(Nc2cc(C)nc3c(C)cccc23)cc1	22	0	-2	0	x	x
COc1ccc(NC(=O)CN2CCN(C(=O)N3CCOCC3)CC2)cc1	171	4	-13	0	x	x
COc1ccc(CC(N)c2csc(NC(=O)c3cc(C(C)(C)C)nn3Cc3ccccc3)n2)cc1 (configuration not stated)	x	24*	2	x	4	-5
COc1ccc(-c2c(C(=O)c3ccccc3)[nH]c(N)c2C(=O)c2ccccc2)cc1OC	x	20*	8	x	9	-8
N#Cc1ccc(-c2csc(NNC(=O)c3ccc(Br)cc3)n2)cc1	3	46*	-1	0	36*	11*
CC1(C)Oc2ccc3ccc(=O)oc3c2C(/C=N/O)=C1Cl	19	21*	2	0	8	-5
O=[N+]([O-])c1ccccc1CNC(Cc1ccccc1)c1ccccc1 (configuration not stated)	-8	24*	9	0	2	-11
COC(=O)C1=C(C)NC(C)=C(C(=O)OC)C1c1ccc(-c2cccc([N+](=O)[O-])c2)o1	-1	15	-1	0	x	x
O=C(Cc1ccccc1)Nn1c(-c2ccccc2)nc2ccccc2c1=O	-6	15	-2	0	x	x
Cc1[nH]c2ccccc2c1C(=O)CSC(=S)N1CCOCC1	-16	4	-2	0	x	x
